Experiment [1] has as its target Fibroblast growth factor receptor 4 (Homo sapiens) (UniProt P22455). As to conditions: at 1 µM.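 Also: reported figure is the averaged percent inhibition of FGFR4, from the GSK PKIS kinase screening panel.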
The target in experiment [2] is Tyrosine-protein kinase Fgr (Homo sapiens) (UniProt P09769). Conditions: at 0.1 µM.
Experiment [3] has the same target. Conditions: at 1 µM.
The target in experiment [4] is Vascular endothelial growth factor receptor 1 (Homo sapiens) (UniProt P17948). Conditions: at 0.1 µM.
Vascular endothelial growth factor receptor 1 (Homo sapiens), sequence (P17948 whole entry): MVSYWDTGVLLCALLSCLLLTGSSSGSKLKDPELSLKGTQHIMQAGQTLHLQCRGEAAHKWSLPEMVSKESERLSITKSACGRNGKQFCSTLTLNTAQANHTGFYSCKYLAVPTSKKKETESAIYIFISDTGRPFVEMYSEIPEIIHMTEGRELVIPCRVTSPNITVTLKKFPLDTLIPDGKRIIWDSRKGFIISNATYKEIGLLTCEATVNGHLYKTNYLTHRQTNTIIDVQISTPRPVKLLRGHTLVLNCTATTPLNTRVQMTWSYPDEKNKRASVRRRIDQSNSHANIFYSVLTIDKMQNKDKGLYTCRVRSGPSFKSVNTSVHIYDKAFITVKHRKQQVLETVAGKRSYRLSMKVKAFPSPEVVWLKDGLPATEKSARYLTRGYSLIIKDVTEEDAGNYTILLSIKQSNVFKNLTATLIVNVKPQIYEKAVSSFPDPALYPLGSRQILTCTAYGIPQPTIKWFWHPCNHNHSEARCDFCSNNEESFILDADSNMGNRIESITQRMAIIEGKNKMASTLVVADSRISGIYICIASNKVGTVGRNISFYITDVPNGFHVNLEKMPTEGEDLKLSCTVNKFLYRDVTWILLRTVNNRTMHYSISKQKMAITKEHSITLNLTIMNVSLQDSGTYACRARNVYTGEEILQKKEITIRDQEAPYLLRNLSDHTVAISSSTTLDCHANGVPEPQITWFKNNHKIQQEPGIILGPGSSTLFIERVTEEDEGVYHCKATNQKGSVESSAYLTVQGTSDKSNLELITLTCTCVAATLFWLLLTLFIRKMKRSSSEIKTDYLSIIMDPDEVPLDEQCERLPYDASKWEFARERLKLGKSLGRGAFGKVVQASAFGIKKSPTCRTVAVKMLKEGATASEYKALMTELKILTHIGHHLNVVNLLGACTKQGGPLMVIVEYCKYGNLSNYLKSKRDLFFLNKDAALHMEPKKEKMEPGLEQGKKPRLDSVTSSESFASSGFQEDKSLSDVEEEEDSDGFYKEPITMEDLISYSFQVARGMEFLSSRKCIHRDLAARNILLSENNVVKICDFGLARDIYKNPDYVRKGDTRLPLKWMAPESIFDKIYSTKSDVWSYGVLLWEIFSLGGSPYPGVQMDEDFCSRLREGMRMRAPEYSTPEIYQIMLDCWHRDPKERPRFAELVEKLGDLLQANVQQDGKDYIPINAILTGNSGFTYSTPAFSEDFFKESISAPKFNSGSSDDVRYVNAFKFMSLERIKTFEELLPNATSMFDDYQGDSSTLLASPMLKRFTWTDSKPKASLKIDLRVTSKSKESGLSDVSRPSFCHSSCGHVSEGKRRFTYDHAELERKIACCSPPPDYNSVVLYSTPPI
Experiment [5] has the same target. As to conditions: at 1 µM.
In experiment [6] the target is Receptor-type tyrosine-protein kinase FLT3 (Homo sapiens) (UniProt P36888). As to conditions: at 0.1 µM.
The target is the same in experiment [7]. As to conditions: at 1 µM.
Experiment [8] concerns T1, Receptor-type tyrosine-protein kinase FLT3 (Homo sapiens), P36888 [D835Y].
T1 sequence (whole entry): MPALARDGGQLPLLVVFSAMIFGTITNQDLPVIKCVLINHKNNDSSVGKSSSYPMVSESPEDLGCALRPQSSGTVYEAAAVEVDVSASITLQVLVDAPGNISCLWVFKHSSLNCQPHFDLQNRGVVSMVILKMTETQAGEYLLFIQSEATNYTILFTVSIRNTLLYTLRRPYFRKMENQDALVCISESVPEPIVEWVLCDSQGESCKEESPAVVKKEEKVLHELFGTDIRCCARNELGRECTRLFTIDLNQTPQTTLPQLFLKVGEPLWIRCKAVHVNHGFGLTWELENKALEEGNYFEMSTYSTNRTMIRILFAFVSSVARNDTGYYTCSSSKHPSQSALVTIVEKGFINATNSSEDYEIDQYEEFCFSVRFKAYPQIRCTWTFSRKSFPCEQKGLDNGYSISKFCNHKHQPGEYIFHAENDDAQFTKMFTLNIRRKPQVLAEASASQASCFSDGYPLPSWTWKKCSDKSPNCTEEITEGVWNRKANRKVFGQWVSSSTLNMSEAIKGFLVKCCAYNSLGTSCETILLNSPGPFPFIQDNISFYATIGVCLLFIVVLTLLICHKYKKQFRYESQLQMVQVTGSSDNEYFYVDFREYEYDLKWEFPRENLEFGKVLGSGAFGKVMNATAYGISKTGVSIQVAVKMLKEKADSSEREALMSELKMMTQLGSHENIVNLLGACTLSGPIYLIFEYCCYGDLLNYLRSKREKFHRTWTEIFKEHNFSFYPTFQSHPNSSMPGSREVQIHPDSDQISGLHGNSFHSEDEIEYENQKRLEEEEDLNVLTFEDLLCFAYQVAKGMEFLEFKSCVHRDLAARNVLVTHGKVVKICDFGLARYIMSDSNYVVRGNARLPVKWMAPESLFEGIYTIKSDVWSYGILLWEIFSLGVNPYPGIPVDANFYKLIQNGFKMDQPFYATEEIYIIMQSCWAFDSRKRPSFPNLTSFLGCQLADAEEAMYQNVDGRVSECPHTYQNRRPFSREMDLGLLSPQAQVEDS
Conditions: at 0.1 µM.

For experiment [9], the target named is Non-receptor tyrosine-protein kinase TYK2 (Homo sapiens) (UniProt P29597). As to conditions: at 1 µM.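 Also: values are mean percent inhibition of TYK2 kinase.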
Non-receptor tyrosine-protein kinase TYK2 (Homo sapiens), sequence (P29597 whole entry): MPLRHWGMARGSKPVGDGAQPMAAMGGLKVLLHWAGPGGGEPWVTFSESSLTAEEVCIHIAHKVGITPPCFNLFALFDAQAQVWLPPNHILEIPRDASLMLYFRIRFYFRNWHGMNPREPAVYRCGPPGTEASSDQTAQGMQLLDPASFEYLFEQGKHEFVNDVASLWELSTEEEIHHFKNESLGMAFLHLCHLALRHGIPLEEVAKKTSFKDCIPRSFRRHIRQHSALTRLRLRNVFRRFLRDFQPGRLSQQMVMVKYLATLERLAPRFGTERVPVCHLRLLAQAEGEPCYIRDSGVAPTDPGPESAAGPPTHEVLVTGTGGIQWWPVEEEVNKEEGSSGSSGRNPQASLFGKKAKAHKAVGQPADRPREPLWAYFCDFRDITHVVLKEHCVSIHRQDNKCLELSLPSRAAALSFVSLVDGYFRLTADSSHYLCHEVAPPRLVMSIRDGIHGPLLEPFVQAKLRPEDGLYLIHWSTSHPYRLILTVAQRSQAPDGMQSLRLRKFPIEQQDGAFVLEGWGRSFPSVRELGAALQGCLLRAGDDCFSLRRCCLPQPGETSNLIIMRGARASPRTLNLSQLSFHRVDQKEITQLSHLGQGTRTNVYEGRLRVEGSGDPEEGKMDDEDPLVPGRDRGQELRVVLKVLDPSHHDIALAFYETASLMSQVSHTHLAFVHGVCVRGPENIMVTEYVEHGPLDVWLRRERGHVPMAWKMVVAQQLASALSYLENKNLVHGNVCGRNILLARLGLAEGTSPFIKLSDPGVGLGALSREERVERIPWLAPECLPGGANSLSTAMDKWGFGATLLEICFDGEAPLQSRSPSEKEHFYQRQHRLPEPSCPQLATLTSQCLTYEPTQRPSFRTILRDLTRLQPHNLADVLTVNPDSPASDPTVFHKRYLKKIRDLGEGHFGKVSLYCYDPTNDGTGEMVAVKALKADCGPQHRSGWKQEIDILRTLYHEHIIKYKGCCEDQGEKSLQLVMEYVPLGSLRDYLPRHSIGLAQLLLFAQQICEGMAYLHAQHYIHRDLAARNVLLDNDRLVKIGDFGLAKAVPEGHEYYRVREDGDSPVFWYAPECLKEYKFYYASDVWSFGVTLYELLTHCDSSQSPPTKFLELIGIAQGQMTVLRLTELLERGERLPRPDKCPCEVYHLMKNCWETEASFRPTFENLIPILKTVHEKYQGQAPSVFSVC
The target of experiment [10] is T2, Tyrosine-protein kinase receptor TYRO3 (Homo sapiens) (UniProt Q06418).
T2 sequence (whole entry): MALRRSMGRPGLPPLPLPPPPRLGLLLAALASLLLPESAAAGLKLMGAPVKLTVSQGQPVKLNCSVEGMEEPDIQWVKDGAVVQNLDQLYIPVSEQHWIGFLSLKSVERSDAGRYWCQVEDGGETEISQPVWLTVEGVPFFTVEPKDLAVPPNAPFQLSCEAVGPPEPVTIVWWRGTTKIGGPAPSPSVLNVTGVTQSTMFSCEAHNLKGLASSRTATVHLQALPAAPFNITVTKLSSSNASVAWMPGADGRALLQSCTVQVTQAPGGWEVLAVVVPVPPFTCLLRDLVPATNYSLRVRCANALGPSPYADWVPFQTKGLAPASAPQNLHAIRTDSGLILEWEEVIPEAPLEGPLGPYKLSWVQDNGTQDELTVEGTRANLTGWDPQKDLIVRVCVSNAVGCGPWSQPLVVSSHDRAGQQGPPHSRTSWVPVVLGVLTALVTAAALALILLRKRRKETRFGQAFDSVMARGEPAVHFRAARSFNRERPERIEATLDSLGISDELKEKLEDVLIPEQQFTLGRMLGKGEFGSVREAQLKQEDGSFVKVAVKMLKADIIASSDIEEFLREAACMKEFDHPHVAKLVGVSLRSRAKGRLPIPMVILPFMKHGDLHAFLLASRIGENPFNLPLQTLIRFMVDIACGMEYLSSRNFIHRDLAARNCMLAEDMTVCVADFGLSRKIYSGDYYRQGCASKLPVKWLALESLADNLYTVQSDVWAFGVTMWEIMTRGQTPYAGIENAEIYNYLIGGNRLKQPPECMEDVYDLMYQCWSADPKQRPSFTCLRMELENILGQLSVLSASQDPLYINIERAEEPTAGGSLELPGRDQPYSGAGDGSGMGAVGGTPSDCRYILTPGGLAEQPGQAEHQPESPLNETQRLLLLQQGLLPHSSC
Conditions: at 0.1 µM.

For experiment [11], the target named is T2, Tyrosine-protein kinase receptor TYRO3 (Homo sapiens). Conditions: at 1 µM.
For experiment [12], the target named is Tyrosine-protein kinase Yes (Homo sapiens) (UniProt P07947). As to conditions: at 0.1 µM.
Tyrosine-protein kinase Yes (Homo sapiens), sequence (P07947 2-543 limits assumed): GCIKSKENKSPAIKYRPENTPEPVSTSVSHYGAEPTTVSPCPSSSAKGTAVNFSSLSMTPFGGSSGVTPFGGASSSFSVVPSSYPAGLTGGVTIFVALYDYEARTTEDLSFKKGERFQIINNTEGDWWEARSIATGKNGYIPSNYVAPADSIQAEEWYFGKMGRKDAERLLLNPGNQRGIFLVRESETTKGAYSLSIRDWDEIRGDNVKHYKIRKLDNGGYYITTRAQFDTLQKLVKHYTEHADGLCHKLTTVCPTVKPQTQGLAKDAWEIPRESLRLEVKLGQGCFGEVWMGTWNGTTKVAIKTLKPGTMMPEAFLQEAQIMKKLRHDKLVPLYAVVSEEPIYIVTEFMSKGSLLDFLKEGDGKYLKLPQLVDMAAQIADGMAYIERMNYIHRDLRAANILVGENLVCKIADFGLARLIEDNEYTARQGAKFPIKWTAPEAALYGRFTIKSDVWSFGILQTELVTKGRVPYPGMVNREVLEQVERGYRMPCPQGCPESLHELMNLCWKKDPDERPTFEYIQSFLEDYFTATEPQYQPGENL
Experiment [13] shares this target. As to conditions: at 1 µM.
The target of experiment [14] is T3, Tyrosine-protein kinase ZAP-70 (Homo sapiens) (UniProt P43403).
T3 sequence (whole entry): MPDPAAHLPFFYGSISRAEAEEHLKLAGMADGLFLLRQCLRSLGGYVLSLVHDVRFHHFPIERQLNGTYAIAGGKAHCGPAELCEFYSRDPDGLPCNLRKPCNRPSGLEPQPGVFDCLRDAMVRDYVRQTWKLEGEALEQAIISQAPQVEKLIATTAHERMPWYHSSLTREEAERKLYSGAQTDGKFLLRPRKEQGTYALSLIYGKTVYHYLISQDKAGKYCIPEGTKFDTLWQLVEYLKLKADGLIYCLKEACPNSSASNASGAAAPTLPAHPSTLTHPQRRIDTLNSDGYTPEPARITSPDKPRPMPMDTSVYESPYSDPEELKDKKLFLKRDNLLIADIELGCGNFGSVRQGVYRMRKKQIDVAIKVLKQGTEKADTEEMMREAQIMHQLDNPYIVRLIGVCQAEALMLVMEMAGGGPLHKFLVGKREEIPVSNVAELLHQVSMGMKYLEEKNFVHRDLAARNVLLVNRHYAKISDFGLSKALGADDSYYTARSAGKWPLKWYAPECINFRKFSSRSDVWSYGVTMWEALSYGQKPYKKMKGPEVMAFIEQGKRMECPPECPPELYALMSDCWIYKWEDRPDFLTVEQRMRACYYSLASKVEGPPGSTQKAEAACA
Conditions: at 0.1 µM.

The target in experiment [15] is T3, Tyrosine-protein kinase ZAP-70 (Homo sapiens). Conditions: at 1 µM.
Experiment [16] concerns the target Serine/threonine-protein kinase B-raf (Homo sapiens) (UniProt P15056). Conditions: at 0.1 µM.
The target is the same in experiment [17]. As to conditions: at 1 µM.
Experiment [18] concerns Serine/threonine-protein kinase B-raf (Homo sapiens), P15056 [V600E]. Conditions: at 0.1 µM.
For experiment [19] the test system is unchanged. As to conditions: at 1 µM.
The target of experiment [20] is RAF proto-oncogene serine/threonine-protein kinase (Homo sapiens) (UniProt P04049). As to conditions: at 0.1 µM.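 Also: values are mean CRAF kinase inhibition from profiling of the GSK Published Kinase Inhibitor Set.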
RAF proto-oncogene serine/threonine-protein kinase (Homo sapiens), sequence (P04049 whole entry): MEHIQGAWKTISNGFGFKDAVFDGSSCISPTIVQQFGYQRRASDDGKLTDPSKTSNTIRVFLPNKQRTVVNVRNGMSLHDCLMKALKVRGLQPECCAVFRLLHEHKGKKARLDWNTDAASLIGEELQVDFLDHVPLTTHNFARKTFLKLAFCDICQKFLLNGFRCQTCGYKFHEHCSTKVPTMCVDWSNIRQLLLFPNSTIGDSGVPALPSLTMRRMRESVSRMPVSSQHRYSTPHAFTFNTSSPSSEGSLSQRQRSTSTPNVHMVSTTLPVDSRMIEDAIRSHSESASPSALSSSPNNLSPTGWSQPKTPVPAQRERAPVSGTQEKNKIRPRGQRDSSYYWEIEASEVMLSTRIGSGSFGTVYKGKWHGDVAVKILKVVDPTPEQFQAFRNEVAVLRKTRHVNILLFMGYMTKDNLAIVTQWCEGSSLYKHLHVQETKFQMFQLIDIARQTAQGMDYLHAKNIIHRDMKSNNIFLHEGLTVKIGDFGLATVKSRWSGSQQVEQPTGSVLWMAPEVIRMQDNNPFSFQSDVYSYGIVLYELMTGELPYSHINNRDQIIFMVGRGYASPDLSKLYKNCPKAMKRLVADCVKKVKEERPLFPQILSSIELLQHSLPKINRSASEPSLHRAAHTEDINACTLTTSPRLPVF

Where “and” joins values, the source holds several entries; their conditions need not be identical. Equal entries are not always repeated.

Tyrosine-protein kinase Fgr (Homo sapiens), sequence (P09769 2-529 limits assumed): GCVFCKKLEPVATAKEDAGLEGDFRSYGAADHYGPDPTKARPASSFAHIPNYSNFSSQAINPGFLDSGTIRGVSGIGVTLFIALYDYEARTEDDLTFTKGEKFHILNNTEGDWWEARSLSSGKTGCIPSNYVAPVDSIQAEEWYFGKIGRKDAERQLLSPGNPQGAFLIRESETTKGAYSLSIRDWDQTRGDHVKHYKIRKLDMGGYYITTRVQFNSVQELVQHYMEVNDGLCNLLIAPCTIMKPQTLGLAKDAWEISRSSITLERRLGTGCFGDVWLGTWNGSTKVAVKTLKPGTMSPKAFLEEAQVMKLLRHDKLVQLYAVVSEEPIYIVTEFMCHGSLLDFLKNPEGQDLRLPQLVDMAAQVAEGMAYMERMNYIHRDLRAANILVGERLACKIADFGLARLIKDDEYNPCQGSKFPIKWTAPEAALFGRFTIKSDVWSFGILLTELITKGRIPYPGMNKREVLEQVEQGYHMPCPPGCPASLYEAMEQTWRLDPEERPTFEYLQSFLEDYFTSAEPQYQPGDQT
Fibroblast growth factor receptor 4 (Homo sapiens), sequence (P22455 22-802 limits assumed): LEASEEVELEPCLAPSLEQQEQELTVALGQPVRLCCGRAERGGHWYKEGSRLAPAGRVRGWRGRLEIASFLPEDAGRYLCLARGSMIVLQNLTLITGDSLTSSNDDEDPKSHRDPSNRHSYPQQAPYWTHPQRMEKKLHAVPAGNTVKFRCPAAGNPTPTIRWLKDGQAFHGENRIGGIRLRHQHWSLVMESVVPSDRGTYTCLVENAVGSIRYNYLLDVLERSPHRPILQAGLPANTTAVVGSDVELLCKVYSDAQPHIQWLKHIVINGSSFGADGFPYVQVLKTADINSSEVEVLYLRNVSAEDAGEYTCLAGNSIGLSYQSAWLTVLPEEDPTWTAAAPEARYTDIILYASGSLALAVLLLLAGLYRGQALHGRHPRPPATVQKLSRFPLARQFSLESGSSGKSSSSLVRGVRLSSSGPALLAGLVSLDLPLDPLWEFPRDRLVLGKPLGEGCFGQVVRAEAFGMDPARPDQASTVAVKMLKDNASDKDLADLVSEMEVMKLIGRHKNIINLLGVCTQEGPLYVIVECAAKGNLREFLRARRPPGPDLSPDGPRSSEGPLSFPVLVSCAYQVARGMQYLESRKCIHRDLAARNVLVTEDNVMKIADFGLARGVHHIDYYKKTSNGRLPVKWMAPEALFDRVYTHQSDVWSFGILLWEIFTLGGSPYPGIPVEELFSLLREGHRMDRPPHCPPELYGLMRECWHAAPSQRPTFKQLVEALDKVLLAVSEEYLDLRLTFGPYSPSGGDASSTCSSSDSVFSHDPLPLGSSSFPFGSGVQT

As usually defined, the inhibition is the drop in the measured response relative to a control, in per cent. In the case of `O=C(Nc1n[nH]c2nnc(-c3cccnc3)cc12)C1CC1`, the inhibition in experiment [1] is -0.33%; in [2], 2.57%; in [3], 2.95%; in experiment [4], 0.7%; in [5], 0.07%; in [6], -0.64%. The inhibition is 1.54% in experiment [7]; 0.49% in experiment [8]; 2.04% in experiment [9]; -0.64% in experiment [10]; 1.65% in experiment [11]; 1.69% in experiment [12]. In addition, the inhibition is 7.01% in experiment [13]; -1.5% in experiment [14]; 2.36% in [15]; 0.25% in experiment [16]; 2.61% in [17]; 1.02% in experiment [18]. Moreover, the values for the inhibition in experiment [19] and in experiment [20] were 3.66% and -2.58%, respectively.

Consider `CCn1c(-c2nonc2N)nc2cncc(C(=O)NCCNC)c21`, for which the inhibition in [1] came out at 1.09%; in experiment [2] it was 1.3%; in experiment [3] it was 4.66%; in [4], 2.02%; in [5] it was 3.5%; in [6] it was 0.34%. The inhibition in experiment [7] was 4.29%; in experiment [8], -3.83%; in experiment [9] it was -3.99%; in [10], 3.7%; in experiment [11], 5.41%; in experiment [12], 2.4%. For the same compound, the inhibition in experiment [13] worked out at 5.52%; in [14] it was 0.59%; in experiment [15], 1.01%; in [16] it was 7.93%; in [17] it was 7.26%; in experiment [18] it was 4.48%. The inhibition stood at 4.42% in [19] and 2.61% in [20].

With `COc1cc(N2CCN(C(C)C)CC2)ccc1Nc1nc(Nc2cccc3ncccc23)c2cc[nH]c2n1`, the inhibition in experiment [1] was 0.41%; in [2], -0.04%; in experiment [3], 3.16%; in [4], 1.51%; in experiment [5], 0.56%; in experiment [6], 0.08%. Further, the inhibition was 1.34% in [7]; 1.05% in [8]; 2.42% in experiment [9]; -2.4% in experiment [10]; -0.92% in experiment [11]; -0.19% in [12]. Besides, the inhibition in [13] was 1.79%; in [14], -0.91%; in experiment [15], -0.16%; in experiment [16] it was -0.4%; in experiment [17], 0.61%; in [18] it was 0.32%. The inhibition was 1.11% in experiment [19] and 0.02% in [20].

Regarding `Nc1ncnc2occ(-c3ccc(NC(=O)Nc4cc(C(F)(F)F)ccc4F)cc3)c12`, the inhibition is 16.7% and 10% in experiment [1]; 3.04% and 0.42% in experiment [2]; 24.4% and 11.4% in experiment [3]; 37.5% and 26.9% in experiment [4]; 84.5% and 74.3% in experiment [5]; 65.9% and 59.9% in [6]. The inhibition in experiment [7] was 89.1% and 89.5%; in experiment [8], 18% and 5.3%; in [9], -7.38% and 0.28%; in experiment [10], 5.11% and -0.01%; in experiment [11] it was 35.9% and 19%; in experiment [12], 6.63% and 1.99%. In addition, the inhibition was 32.5% and 23.6% in experiment [13]; 1.41% and -6.7% in [14]; 3.15% and -0.06% in experiment [15]; 2.87% and -2.08% in experiment [16]; 7.26% and 0.64% in experiment [17]; 2.85% and -0.81% in experiment [18]. Further, the inhibition in [19] is 11.3% and 5.32%; in experiment [20], -9.78% and -3.09%.

Take `N#Cc1ccc2c(-c3ccnc(NC4CC4)n3)c(-c3ccc(F)cc3)nn2c1`: the inhibition was -0.59% in experiment [1]; 1.68% in experiment [2]; 1.53% in experiment [3]; 1.23% in experiment [4]; 3.07% in experiment [5]; 0.32% in experiment [6]. The inhibition in experiment [7] was -2.7%; in experiment [8] it was -5.78%; in experiment [9], -2.44%; in [10] it was -1.24%; in [11], 0.69%; in experiment [12], 2.22%. The inhibition in experiment [13] was 3.79%; in [14] it was -2.8%; in [15], 1.15%; in experiment [16], 2.6%; in experiment [17] it was 5.81%; in experiment [18], 2.7%. For the same compound, the inhibition in [19] was 4.72%; in experiment [20] it was -0.7%.

Regarding `CN(C)CCNC(=O)Nc1ccc(N(C)c2ccnc(Nc3ccc(CS(C)(=O)=O)cc3)n2)cc1`, the inhibition in experiment [1] worked out at 2.84%; in experiment [2], 1.07%; in experiment [3], 9.57%; in experiment [4], 4.18%; in experiment [5], 8.87%; in experiment [6], 16%. Further, the inhibition is 58.6% in experiment [7]; -5.17% in experiment [8]; -3.31% in experiment [9]; 2.66% in [10]; 5.87% in experiment [11]; 0.55% in [12]. Further, the inhibition in [13] was 2.71%; in [14] it was 1.7%; in [15] it was 1.48%; in [16] it was 4.53%; in experiment [17] it was 5.12%; in experiment [18] it was 5.5%. Also, the inhibition in [19] was 6.71%; in experiment [20], -0.51%.

In the case of `COc1ccc(-c2nn3ncccc3c2-c2ccnc(Nc3ccc(F)c(F)c3)n2)cc1`, the inhibition came to 0.82% in experiment [1]; 20.4% in [2]; 60.8% in experiment [3]; 2.48% in experiment [4]; 6.3% in experiment [5]; 2.32% in experiment [6]. Further, the inhibition was 4.16% in experiment [7]; 4.75% in experiment [8]; -1.25% in [9]; 3.56% in [10]; 6.24% in experiment [11]; 39.5% in experiment [12]. Further, the inhibition in [13] turned out to be 85.2%; in [14], 2.54%; in [15] it was 1.2%; in experiment [16] it was 5.72%; in experiment [17], 5.29%; in experiment [18], 4.54%. Further, the values for the inhibition in experiment [19] and in experiment [20] were 3.83% and 0.22%, respectively.

Source of the values: ChEMBL document CHEMBL1961873, “Compounds: GSK PKIS; Assays: Nanosyn kinase panel” (2012).
